Reference: the supplement of paper PMC11732987, “Enantioselective OTUD7B fragment discovery through chemoproteomics screening and high-throughput optimisation” (Communications Chemistry, 2025)

Tests used:
Test in all cases: log2 ratio of Biotin-Ahx-Ub-VS probe labelling (fragment/DMSO); higher = less target engagement (more negative = stronger competition), active = hit call of the paper (q ≤ 0.05, log2 ratio ≤ -1)
Conditions in all cases: compound concentration: 200 uM; treatment time: 3 h
[1] = target: T1, USP42 (UniProt Q9H9J4)
T1 sequence (whole entry): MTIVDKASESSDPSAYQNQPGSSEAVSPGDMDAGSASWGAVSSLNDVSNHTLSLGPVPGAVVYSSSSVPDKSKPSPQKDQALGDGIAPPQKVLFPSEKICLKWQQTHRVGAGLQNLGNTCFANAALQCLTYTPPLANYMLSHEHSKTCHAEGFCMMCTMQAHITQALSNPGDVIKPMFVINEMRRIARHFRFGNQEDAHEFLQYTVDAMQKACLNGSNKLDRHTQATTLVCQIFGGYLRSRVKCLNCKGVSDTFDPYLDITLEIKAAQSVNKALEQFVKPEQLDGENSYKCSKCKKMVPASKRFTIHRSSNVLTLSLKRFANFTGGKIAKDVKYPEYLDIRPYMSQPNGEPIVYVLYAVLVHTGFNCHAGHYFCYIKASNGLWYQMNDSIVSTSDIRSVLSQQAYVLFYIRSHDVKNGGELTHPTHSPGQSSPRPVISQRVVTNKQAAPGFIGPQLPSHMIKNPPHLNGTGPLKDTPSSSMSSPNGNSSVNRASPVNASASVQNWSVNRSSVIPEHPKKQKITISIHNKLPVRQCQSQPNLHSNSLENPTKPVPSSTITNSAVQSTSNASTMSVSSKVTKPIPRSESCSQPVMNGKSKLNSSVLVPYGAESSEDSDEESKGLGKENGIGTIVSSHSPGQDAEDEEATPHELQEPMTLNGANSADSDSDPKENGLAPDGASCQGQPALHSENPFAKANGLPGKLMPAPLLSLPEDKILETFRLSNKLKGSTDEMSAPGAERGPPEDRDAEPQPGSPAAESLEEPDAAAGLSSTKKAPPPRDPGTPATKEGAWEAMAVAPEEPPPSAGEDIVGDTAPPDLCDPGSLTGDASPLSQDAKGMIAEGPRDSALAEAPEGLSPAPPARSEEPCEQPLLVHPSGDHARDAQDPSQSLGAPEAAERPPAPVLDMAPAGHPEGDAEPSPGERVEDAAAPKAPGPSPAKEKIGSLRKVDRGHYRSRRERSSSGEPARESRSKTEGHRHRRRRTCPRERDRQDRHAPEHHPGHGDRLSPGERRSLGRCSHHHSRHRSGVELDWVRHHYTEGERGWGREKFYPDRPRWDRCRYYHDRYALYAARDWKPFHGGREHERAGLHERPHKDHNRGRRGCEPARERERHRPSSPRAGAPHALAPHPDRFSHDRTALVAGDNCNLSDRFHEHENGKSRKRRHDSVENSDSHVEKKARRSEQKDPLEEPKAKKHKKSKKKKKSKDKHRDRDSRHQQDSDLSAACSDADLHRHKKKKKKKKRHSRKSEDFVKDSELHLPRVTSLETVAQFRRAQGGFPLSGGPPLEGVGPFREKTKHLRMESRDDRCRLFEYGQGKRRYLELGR
How it was run: (§1)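 Average log2 ratios of fragment over vehicle were obtained by unpaired t-test from global-median-normalised Spectronaut label-free quantities. Proteins with ≥2 unique peptides were included. HEK293T lysate (495 µg per sample) was treated in triplicate with fragment at 200 µM or vehicle for 3 h, then with Biotin-Ahx-Ub-VS at 0.5 µM final for 1 h, and labelled DUBs were NeutrAvidin-enriched and run by diaPASEF LC-MS/MS.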

[2] = target: USP46 (UniProt P62068)
How it was run: as §1

[3] = target: T2, USP47 (UniProt Q96K76)
T2 sequence (whole entry): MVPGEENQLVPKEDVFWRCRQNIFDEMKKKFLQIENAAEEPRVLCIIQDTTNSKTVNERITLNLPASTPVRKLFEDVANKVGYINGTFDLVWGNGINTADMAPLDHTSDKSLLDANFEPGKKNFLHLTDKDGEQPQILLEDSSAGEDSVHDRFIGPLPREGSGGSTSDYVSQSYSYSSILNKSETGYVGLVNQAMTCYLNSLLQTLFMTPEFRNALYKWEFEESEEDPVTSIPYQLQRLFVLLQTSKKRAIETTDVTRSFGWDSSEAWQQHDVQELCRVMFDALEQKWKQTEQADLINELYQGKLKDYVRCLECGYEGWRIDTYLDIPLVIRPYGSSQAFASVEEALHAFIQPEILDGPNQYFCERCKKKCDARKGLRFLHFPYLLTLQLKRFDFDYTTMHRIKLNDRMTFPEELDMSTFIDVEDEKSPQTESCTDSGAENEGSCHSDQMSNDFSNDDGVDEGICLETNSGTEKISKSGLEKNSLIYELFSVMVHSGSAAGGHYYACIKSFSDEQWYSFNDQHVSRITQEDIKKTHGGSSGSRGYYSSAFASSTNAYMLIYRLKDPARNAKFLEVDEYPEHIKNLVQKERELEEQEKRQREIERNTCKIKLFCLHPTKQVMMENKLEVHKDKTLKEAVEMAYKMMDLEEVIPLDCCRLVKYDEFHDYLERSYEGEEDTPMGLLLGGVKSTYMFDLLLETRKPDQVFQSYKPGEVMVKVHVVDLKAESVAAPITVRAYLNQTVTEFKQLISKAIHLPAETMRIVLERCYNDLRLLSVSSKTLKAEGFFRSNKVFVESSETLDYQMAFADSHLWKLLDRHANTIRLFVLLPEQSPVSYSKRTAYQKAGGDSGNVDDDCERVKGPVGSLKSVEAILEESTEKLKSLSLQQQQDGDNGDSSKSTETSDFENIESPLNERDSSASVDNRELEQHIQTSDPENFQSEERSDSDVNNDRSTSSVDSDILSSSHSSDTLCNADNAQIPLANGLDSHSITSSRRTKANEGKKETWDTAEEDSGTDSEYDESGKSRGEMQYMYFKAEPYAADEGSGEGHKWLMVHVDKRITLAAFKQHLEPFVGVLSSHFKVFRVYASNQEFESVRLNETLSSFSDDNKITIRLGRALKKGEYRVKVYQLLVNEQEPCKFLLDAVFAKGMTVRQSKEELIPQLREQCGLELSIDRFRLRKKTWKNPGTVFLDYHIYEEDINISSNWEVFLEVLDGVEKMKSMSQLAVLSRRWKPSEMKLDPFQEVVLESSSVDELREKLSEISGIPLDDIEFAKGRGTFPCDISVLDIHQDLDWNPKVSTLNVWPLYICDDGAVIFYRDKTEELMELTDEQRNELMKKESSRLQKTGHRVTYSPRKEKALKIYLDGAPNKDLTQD
How it was run: as §1

[4] = target: T3, USP48 (UniProt Q86UV5)
T3 sequence (whole entry): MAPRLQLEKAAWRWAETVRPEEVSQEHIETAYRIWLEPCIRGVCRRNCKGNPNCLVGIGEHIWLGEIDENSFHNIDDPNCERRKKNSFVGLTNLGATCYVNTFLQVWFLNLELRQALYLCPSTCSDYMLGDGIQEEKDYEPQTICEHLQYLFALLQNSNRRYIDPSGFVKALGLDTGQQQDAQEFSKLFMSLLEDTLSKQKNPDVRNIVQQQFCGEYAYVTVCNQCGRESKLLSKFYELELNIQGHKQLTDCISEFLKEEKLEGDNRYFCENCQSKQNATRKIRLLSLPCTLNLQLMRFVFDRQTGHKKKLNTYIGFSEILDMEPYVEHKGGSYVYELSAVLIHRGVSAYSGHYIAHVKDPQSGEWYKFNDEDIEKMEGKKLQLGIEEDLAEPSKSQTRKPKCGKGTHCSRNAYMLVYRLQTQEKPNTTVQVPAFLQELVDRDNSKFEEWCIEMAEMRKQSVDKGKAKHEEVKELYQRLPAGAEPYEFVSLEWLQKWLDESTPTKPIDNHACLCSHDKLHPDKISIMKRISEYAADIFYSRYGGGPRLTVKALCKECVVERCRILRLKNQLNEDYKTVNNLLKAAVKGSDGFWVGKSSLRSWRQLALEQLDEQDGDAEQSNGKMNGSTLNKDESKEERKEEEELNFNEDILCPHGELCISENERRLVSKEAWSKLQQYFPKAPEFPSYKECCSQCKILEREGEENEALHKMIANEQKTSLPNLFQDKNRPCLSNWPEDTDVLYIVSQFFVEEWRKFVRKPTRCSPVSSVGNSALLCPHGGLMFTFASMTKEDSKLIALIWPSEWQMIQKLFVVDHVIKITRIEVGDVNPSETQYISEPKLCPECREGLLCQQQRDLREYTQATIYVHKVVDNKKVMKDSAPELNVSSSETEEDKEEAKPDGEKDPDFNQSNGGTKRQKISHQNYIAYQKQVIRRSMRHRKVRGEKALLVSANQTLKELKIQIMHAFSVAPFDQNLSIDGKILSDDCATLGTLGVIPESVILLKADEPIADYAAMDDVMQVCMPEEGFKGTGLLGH
How it was run: as §1

[5] = target: T4, USP5 (UniProt P45974)
T4 sequence (whole entry): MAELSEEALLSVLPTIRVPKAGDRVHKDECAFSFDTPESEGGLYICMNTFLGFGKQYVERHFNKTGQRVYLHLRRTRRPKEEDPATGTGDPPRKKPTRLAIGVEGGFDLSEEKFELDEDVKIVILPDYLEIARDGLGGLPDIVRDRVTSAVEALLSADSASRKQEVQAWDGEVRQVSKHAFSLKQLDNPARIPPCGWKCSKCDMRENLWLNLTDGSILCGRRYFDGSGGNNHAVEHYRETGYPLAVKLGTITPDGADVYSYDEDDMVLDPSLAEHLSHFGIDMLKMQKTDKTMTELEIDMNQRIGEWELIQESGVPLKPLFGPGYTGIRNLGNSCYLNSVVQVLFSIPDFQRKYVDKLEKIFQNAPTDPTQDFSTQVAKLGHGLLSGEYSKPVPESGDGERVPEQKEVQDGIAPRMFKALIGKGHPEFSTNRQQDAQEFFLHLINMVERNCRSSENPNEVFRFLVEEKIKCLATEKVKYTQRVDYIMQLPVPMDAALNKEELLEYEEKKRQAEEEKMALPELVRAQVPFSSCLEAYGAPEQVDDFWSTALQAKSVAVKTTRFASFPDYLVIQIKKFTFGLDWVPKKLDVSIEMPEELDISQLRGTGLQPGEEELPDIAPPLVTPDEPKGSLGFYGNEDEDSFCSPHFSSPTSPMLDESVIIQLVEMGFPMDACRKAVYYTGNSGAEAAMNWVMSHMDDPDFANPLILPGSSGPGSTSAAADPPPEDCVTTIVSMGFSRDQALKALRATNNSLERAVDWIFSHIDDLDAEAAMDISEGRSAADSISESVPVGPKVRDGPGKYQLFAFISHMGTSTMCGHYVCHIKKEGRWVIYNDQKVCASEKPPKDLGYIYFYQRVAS
How it was run: as §1

[6] = target: USP54 (UniProt Q70EL1)
How it was run: as §1

[7] = target: USP7 (UniProt Q93009)
How it was run: as §1

[8] = target: T5, USP8 (UniProt P40818)
T5 sequence (whole entry): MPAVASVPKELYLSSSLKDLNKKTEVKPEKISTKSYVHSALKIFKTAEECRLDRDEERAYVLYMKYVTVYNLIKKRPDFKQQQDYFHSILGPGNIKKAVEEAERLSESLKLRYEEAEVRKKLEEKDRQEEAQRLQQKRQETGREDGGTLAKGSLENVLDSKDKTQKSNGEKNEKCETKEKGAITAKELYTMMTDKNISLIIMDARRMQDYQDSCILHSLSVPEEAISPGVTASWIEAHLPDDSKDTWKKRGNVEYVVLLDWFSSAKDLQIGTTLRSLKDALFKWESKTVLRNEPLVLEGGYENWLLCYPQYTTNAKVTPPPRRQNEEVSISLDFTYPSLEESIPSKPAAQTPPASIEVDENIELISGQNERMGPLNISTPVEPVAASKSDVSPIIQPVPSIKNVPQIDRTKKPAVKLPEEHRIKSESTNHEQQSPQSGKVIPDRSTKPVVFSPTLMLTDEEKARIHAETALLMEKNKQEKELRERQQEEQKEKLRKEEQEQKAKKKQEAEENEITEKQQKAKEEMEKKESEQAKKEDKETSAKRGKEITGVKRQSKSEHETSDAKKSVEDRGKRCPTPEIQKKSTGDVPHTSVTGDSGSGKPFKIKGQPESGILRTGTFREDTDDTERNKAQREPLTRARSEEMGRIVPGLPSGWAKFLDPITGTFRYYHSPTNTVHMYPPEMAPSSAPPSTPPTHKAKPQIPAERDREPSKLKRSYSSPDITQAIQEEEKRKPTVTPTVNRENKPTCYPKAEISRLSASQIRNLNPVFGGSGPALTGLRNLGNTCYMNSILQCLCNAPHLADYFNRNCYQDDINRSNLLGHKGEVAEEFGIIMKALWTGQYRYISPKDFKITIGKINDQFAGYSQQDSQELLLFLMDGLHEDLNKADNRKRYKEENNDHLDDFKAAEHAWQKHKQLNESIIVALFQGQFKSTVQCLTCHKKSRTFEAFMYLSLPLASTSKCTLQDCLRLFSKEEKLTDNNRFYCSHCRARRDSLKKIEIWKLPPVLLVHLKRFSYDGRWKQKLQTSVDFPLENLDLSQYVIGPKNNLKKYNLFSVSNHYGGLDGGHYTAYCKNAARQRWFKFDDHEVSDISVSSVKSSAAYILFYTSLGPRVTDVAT
How it was run: as §1

[9] = target: USP9X (UniProt Q93008)
How it was run: as §1

[10] = target: UniProt O00487
How it was run: as §1

Measured: log2 ratio of Biotin-Ahx-Ub-VS probe labelling

Chain of USP9X (Q93008 whole entry): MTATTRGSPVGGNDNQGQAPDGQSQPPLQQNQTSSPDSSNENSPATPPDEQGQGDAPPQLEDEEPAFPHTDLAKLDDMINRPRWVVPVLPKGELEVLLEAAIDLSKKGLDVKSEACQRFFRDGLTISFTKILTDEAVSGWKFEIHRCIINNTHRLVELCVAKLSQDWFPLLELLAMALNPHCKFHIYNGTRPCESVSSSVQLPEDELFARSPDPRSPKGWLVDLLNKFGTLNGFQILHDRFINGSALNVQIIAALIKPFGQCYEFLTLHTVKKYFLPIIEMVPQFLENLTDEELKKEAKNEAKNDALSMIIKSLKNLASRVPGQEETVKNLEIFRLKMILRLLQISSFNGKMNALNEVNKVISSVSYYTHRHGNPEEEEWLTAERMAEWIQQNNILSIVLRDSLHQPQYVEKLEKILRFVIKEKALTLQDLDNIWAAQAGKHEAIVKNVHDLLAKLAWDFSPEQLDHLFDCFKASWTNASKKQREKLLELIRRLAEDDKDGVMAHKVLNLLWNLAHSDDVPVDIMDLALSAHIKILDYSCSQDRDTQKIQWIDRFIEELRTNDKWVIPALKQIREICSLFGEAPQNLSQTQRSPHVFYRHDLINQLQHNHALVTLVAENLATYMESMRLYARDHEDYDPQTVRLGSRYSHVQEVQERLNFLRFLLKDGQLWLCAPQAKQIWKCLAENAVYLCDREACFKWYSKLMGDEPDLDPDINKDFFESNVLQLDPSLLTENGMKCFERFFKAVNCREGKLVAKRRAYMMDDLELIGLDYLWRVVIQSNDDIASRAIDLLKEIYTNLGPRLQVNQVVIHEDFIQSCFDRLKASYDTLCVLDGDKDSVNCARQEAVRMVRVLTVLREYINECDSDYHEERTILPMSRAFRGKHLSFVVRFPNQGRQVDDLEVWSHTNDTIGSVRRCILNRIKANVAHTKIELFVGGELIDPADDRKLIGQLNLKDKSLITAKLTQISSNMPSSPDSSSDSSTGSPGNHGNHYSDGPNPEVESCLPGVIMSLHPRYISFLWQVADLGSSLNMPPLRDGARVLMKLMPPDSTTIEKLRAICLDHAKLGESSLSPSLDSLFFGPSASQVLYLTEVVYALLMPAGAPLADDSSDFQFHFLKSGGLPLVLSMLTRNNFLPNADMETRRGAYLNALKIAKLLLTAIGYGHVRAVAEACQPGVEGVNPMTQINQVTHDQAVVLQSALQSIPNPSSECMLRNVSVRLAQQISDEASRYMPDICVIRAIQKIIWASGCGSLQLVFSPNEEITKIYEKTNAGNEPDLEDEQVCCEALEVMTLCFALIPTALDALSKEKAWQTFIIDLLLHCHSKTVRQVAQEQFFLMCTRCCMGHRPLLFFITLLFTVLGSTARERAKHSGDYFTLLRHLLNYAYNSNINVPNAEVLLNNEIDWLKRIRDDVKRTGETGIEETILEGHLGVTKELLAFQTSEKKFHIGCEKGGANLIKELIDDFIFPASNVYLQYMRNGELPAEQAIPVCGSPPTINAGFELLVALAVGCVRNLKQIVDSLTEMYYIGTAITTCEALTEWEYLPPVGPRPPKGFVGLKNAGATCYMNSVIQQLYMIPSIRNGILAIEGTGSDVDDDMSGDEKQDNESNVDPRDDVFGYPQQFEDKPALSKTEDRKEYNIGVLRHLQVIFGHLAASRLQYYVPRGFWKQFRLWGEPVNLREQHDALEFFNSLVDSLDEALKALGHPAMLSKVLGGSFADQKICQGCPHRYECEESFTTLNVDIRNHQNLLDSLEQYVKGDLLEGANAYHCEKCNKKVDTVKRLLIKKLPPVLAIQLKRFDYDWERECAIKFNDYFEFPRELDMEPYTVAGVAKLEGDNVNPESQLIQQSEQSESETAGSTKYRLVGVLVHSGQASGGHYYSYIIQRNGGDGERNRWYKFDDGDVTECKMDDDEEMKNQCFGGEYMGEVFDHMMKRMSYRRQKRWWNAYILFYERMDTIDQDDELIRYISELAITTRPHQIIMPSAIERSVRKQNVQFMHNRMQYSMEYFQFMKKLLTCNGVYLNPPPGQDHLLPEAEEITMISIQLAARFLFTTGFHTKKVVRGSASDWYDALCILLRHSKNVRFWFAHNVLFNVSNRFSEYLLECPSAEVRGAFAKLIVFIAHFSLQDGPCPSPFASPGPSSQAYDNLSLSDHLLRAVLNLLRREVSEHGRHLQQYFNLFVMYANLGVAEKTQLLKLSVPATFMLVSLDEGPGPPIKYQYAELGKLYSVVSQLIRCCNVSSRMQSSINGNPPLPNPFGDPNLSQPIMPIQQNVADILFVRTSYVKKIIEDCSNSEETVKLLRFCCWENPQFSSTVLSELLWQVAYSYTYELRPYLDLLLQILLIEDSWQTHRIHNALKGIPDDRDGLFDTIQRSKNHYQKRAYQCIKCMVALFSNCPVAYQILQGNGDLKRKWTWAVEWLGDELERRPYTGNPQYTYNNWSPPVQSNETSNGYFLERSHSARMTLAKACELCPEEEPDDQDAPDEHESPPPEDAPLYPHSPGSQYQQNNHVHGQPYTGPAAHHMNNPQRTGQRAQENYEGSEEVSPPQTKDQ
Chain of USP54 (Q70EL1 whole entry): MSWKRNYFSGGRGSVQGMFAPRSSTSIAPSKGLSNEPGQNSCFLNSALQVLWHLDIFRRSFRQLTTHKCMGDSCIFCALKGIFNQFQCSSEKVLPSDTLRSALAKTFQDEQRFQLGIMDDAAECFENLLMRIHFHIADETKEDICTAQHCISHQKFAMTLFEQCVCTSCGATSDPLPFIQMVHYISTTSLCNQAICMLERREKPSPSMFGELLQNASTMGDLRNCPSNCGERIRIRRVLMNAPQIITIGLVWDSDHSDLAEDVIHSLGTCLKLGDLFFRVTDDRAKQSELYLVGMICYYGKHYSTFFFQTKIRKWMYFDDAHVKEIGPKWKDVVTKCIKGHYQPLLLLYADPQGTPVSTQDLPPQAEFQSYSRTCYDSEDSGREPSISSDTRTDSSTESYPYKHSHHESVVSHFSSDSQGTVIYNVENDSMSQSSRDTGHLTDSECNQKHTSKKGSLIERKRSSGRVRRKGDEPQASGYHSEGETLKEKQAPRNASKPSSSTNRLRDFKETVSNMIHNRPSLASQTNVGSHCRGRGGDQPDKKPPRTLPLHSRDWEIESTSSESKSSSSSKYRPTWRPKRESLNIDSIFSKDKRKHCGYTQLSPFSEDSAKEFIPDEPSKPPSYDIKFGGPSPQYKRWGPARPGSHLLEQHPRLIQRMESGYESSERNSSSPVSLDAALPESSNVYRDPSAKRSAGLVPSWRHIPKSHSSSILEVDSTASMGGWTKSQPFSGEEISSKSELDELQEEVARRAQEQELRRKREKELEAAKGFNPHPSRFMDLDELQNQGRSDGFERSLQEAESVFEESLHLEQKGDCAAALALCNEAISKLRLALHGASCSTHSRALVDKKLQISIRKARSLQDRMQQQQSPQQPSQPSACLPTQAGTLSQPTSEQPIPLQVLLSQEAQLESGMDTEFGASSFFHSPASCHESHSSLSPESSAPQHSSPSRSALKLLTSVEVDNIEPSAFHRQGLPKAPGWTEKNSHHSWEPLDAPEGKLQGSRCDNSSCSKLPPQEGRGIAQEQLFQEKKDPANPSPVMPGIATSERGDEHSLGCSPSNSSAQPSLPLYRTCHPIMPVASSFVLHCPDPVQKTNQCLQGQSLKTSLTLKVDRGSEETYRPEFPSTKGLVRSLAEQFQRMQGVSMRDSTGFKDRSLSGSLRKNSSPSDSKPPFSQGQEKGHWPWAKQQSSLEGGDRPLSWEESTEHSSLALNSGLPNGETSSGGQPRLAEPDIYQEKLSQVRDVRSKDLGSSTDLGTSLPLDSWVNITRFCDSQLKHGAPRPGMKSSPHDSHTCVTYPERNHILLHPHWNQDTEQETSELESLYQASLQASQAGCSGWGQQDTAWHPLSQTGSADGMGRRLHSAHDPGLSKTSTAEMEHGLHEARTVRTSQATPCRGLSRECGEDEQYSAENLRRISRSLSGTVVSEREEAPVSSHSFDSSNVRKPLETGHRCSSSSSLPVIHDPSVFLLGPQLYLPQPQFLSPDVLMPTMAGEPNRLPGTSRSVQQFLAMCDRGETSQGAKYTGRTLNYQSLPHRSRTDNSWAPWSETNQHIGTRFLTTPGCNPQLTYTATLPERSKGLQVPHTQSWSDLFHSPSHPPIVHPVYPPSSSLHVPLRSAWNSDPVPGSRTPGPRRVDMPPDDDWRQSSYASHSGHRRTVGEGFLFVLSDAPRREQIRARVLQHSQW
Chain of UniProt O00487 (O00487 whole entry): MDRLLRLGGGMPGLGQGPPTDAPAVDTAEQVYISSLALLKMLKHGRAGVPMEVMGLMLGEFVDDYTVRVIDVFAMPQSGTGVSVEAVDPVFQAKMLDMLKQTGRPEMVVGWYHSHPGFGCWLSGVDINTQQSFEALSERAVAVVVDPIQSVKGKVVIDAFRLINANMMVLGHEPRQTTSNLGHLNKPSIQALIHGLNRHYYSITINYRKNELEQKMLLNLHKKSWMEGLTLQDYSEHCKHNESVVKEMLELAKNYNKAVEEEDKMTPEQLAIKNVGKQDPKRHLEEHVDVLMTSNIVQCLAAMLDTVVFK
Chain of USP46 (P62068 whole entry): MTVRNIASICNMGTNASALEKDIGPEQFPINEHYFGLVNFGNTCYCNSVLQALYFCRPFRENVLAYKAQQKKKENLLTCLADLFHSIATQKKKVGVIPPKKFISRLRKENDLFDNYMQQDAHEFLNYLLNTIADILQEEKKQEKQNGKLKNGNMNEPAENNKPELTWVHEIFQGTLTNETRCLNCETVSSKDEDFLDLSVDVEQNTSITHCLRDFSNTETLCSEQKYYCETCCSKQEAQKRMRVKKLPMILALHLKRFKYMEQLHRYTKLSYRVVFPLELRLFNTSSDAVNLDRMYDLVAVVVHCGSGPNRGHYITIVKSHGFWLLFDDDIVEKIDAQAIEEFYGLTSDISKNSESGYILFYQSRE

O=C(CCl)NC1(c2ccc3c(c2)OCCO3)CCCC1
inactive: [1] -0.0517 | [2] -0.105 | [3] -0.898 | [4] -0.261 | [5] 0.179 | [6] 1.09 | [7] -0.305 | [8] -0.374 | [9] -0.378 | [10] -0.176
